# Laboratory results: PubChem BioAssay (EPA / NIEHS)
# Inconclusive results are not listed. Activity calls are given as the source filed them. How the source made its calls: active means hit-call score of the fitted dose curve at least 0.9, where 1 is the maximum; inconclusive means response in the unintended direction; inactive means score below 0.9.
# Target: D(1A) dopamine receptor (Homo sapiens) (UniProt P21728)
# Assay: NVS_GPCR_hDRD1: NovaScreen (NVS) G Protein-Coupled Receptor Assay for human Dopamine Receptor D1 (DRD1) (AID 2283269)
# Description: NVS_GPCR_hDRD1 is a biochemical, single-readout assay that uses extracted gene-proteins from HEK293 in a cell-free assay. Measurements were taken 1 hour after chemical dosing in a 96-well plate.NVS_GPCR_hDRD1 is one of one assay component(s) measured or calculated from the NVS_GPCR_hDRD1 assay. It is designed to make measurements of radioligand binding, a form of binding reporter, as detected with scintillation counting signals by Filter-based radiodetection technology.Data from the assay component NVS_GPCR_hDRD1 was analyzed into 1 assay endpoint. This assay endpoint, NVS_GPCR_hDRD1, was analyzed in the positive analysis fitting direction relative to DMSO as the negative control and baseline of activity. Using a type of binding reporter, loss-of-signal activity can be used to understand changes in the binding as they relate to the gene DRD1. Furthermore, this assay endpoint can be referred to as a primary readout, because the performed assay has only produced 1 assay endpoint. To generalize the intended target to other relatable targets, this assay endpoint is annotated to the gpcr intended target family, where the subfamily is rhodopsin-like receptor.
# Binding assays used specific radioligands (tritiated, iodinated) with non-radioactive competitive displacement ligands in agonist or antagonist protocols (as indicated) and various reference compounds and inhibitors to titrate specific binding to receptors and transporters. Most enzyme assays (CYPs, kinases, phosphatases, proteases, HDACs) used recombinant protein and specific substrates (fluorescence mostly, some colorimetric and radioactive) and inhibitors, followed by a biochemical separation of substrate and product. All assays for the biochemical HTS were initially run in duplicate at a single concentration (10 uM for CYP450 assays and 25 uM for all others). […] Each assay was run with positive and negative controls, and concurrent controls on every plate. The follow-up (secondary) screen tested active chemical-pairs in concentration series, as well as a few additional assays not tested in the primary screen, some selected negative inactives, and several cases re-run in the concentration series for confirmatory purposes.
# Sequence of D(1A) dopamine receptor (Homo sapiens) (P21728 whole entry, looked up): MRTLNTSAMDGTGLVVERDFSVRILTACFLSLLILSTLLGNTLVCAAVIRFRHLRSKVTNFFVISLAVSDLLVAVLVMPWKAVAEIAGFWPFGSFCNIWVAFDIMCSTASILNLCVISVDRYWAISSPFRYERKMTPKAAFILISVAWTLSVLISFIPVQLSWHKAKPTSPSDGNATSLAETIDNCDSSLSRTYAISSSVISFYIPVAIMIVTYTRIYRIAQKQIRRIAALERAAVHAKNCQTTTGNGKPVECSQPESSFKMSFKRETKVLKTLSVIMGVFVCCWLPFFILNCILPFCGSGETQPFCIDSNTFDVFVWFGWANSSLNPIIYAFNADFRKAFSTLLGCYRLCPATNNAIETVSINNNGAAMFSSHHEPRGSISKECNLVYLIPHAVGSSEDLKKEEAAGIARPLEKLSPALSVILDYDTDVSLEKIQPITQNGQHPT
SMILES,outcome,AC50
Cn1cnc2c1c(=O)[nH]c(=O)n2C,inactive,–
CCc1nc(N)nc(N)c1-c1ccc(Cl)cc1,–,4.73 µM (active)
CCN(CC)CCOc1ccc(C(=C(Cl)c2ccccc2)c2ccccc2)cc1,–,2.28 µM (active)
O=C(N[C@@H](c1ccccc1)[C@@H]1CCCCN1)c1cccc(C(F)(F)F)c1Cl,–,12.1 µM (active)
CSc1ccc(Oc2ccc(S(N)(=O)=O)cc2CN(C)C)cc1C,–,5.11 µM (active)
COc1ccc(OC(F)(F)F)cc1CN[C@H]1CCCN[C@H]1c1ccccc1,–,25 µM (active)
Cc1cc(SC2=C(O)C[C@@](CCc3ccc(N)cc3)(C(C)C)OC2=O)c(C(C)(C)C)cc1CO,inactive,–
CCCCCCCCCCCCCCOS(=O)(=O)O,–,5.18 µM (active)
O=C1OC(c2ccc(O)cc2)(c2ccc(O)cc2)c2ccccc21,–,4.96 µM (active)
O=C(O)c1[nH]n(-c2ccc(S(=O)(=O)O)cc2)c(=O)c1N=Nc1ccc(S(=O)(=O)O)cc1,–,19.2 µM (active)
